Assay results taken from PubChem BioAssay (Tox21).
Values without a mark were called inactive. Active and inactive are the calls of the source. Calls come from the whole dose curve.

experiment: G protein-coupled receptor (GPCR) small molecule agonists, calcium flux assay: HEK293 wild type cell line counter screen (AID 1920065); settings: HEK293 WT calcium flux, fluorescence, agonist mode; series mostly up to 57.6 µM; activation: at the top concentration
From the text: U.S. Tox21 Program National Center for Advancing Translational Sciences [NCATS] Division of Preclinical Innovation [DPI] U.S. Environmental Protection Agency [EPA] National Institutes of Environmental Health Sciences [NIEHS] National Toxicology Program [NTP] U.S. Food and Drug Administration [FDA] Assay overview: The increased intracellular calcium release that occurred upon G protein-coupled receptor (GPCR) activation led to the frequent use of calcium flux assays to detect GPCR activation. For the purpose of studying and screening compounds that may activate GPCR, receptor-overexpressing models were typically generated using Hek293 wild-type (WT) cells. In order to eliminate the compounds that may have induced calcium release for non-specific activation, a counter-assay utilizing calcium flux on Hek293 WT cells was performed. The data were formulated in order to serve as a control for any calcium flux detection utilizing Hek293 cells with either GPCR overexpression or gene modification. The procurement of Hek293 WT cells from ATCC. Fluorescence intensity can be utilized to determine the activation of the compound in a calcium flux assay. As a counter control, this cell line was utilized to screen the Tox21 10K compound library.
Assay Protocol Summary: Hek293 cells were dispensed at 1500cells/4uL/well in 1536-well black wall/clear bottom plates using a multidrop dispenser. After the assay plates were incubated at a 37 C/5% CO2 incubator for 18 hours, 4 uL of Calcium Dye Solution was added to each well. The plates were incubated at 37 C for 1 hour. For agonist mode, 23 nL of compounds dissolved in DMSO, positive control (ATP) or DMSO only was transferred to the assay plate by a pin tool station. The fluorescence intensity in the plates was measured using FDSS 7000EX kinetic plate reader with a filter set of Ex/Em=480/540 for 3 min at 1 sec intervals. Each test compound was measured at 15 concentrations and in triplicates.
% is set by controls: 0 for no effect and ±100 for the full control effect.

First: C[N+]1([O-])CCOCC1
Second: CC1CCC(C(C)(C)O)CC1 (stereo not given)
The “activation” value of the first is higher: -0.0762% for the first, -0.311% for the second.

Going from `Cc1cccc(S(=O)(=O)O)c1C` to `O=S(=O)(O)c1cccc(S(=O)(=O)O)c1`, the “activation” value rises from 0.117% to 0.58%.

Going from `CC(C)OCCO` to `C=CC(=O)NCOCC(C)C`, the “activation” value rises from -0.597% to 0.0557%.

Compared with `CCOC(=O)CCC(C)=O`, `CC(C)=CCCC(C)O` (stereo not given) is higher in “activation” value: -0.0428% for the first, 0.533% for the second.

Going from `Cc1ccc2n[nH]nc2c1` to `Cc1ccc2c(ccc3ccccc32)c1`, the “activation” value falls from 0.785% to -1.5%.

First: CC1=C(C=O)C(C)(C)CC=C1
Second: C=C1CC/C=C(\C)CC[C@@H]2[C@@H]1CC2(C)C
The “activation” value of the first is lower: 0.176% for the first, 0.194% for the second.

First: CC1(C)[C@H]2CC[C@]1(C)[C@H](O)C2
Second: CC1CCc2nccnc21 (stereo not given)
The “activation” value of the first is higher: 2.02% for the first, 1.94% for the second.

Compared with `O=C1C(c2[nH]c3ccc(S(=O)(=O)O)cc3c2O)=Nc2ccc(S(=O)(=O)O)cc21`, `Cc1ccc(S(=O)(=O)NC2CCCCC2)cc1` is lower in “activation” value: 0.787% for the first, -0.345% for the second.

First: O=Cc1ccc(F)cc1
Second: C1=Cc2ccccc2C1
The “activation” value of the first is higher: 0.621% for the first, -0.305% for the second.

First: Cc1ccccc1OCC1CO1 (stereo not given)
Second: C[Si]1(C)O[Si](C)(C)O[Si](C)(C)O[Si](C)(C)O[Si](C)(C)O1
The “activation” value of the first is higher: -0.0786% for the first, -0.447% for the second.

Compared with `CC(C)c1cc2c(cc1S(=O)(=O)O)[C@@]1(C)CCC[C@@](C)(C(=O)O)[C@@H]1CC2`, `COc1cc(S(N)(=O)=O)cc(C(=O)O)c1OC` is higher in “activation” value: -0.762% [at 26.5 µM] for the first, 0.487% [at 26.5 µM] for the second.

Compared with `Cc1cc(O)cc2c1O[C@](C)(CCC[C@H](C)CCC[C@H](C)CCCC(C)C)CC2`, `CC(C)(C)NCC(O)COc1ccccc1OCC1CCCO1` (stereo not given) is higher in “activation” value: -2.64% [at 26.5 µM] for the first, -1.19% [at 26.5 µM] for the second.

First: CC(C)N=C(N)/N=C(\N)Nc1ccc(Cl)cc1
Second: COC(=O)c1cc(Cl)ccc1OC
The “activation” value of the first is higher: -0.257% [at 26.5 µM] for the first, -0.599% [at 26.5 µM] for the second.

Going from `CC(S)C(=O)NCC(=O)O` (stereo not given) to `CC(=O)SC[C@@H](C)C(=O)N1CCC[C@H]1C(=O)N[C@@H](Cc1ccccc1)C(=O)O`, the “activation” value falls from 0.011% [at 26.5 µM] to -0.563% [at 26.5 µM].

Compared with `Cc1ccccc1C(=O)N1CC/C(=N\OS(=O)(=O)O)c2ccc(Cl)cc21`, `O=C(O)CCC(=O)Nc1ccc(S(=O)(=O)Nc2nccs2)cc1` is higher in “activation” value: -0.647% [at 26.5 µM] for the first, -0.633% [at 26.5 µM] for the second.

For `Oc1ccc(Cl)cc1Sc1cc(Cl)ccc1O`, the Potency was “inactive”.
With `Cc1ccc(N(C)C)cc1` the Potency was “inactive”.
With `OCCOCCOCCOCCOCCO` the Potency was “inactive”.
With `CC(C)(C)CC(C)(C)c1ccc(OCCOCC[N+](C)(C)Cc2ccccc2)cc1` the Potency was “inactive”.
For `CCOC(=O)c1ccc(N)cc1`, the Potency was “inactive”.
For `c1ccc2c(c1)Oc1ccccc1S2`, the Potency was “inactive”.
With `NCc1cccc(CN)c1` the Potency was “inactive”.

`C[C@@H]1NC(=O)[C@@H](N)CNC(=O)[C@H](C2CCNC(N)=N2)NC(=O)/C(=C/NC(N)=O)NC(=O)[C@H](CNC(=O)C[C@@H](N)CCCN)NC1=O` (stereo not given in full) showed an activation of -0.973% [at 0.217 µM].

First: CCCCCCCCCCCCCCCC(=O)OC
Second: COC(=O)c1ccc2cc(C(=O)OC)ccc2c1
The activation of the first is higher: 0.455% [at 11.8 µM] for the first, 0.0113% [at 11.8 µM] for the second.
